For experiment [1], the target named is Retinoic acid receptor RXR-alpha (Homo sapiens) (UniProt P19793). The experiment in a line: OT_NURR1_NURR1RXRa_1440: Odyssey Thera (OT) 24-hour HEK293T Protein Complementation Assay for Nurr1/retinoid X receptor (RXR) (AID 2283386). An outline of the steps:
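Steps: fragment-tagged Nurr1 and RXRα expressed in HEK293T; compounds added; after 24 h, complemented reporter quantified by fluorescence intensity; signal increase over DMSO fitted as the single endpoint.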

Experiment [2] deals with Peroxisome proliferator-activated receptor gamma (Homo sapiens) (UniProt P37231). As to the kind of experiment: OT_PPARg_PPARgSRC1_0480: Odyssey Thera (OT) 8-hour Protein-Complementation Assay for Peroxisome Proliferator-activated Receptor Gamma / SRC-1 Co-activator (AID 2283387).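 Further: nuclear to cytoplasmic split Venus YFP fluorescence ratio reporting PPARg SRC-1 interaction.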 A digest of the protocol:
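HEK293T transiently transfected with PPARg and SRC-1 fused to Venus YFP fragments, compounds 8 h at 37C. Fixed, Draq5-stained cells imaged; nuclear/cytoplasmic 488 nm fluorescence ratio over at least 350 cells per image; gain fitted versus DMSO.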

For experiment [3] the target is unchanged. As to the kind of experiment: OT_PPARg_PPARgSRC1_1440: Odyssey Thera (OT) 24-hour Protein-Complementation Assay for Peroxisome Proliferator-activated Receptor Gamma/ SRC-1 Co-activator (AID 2283388). An outline of the steps: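 Transient HEK293T, YFP fragments 1-158/159-239 (mutant IFP1/IFP2) fused to PPARg/SRC-1; 24 h dosing; fix 4% formaldehyde, Draq5; Opera imaging 488/635 nm; N/C ratio, gain vs DMSO.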

Read-out in experiment [4]: Tumor necrosis factor receptor superfamily member 6 (Homo sapiens) (UniProt P25445)
As to the kind of experiment: LTEA_HepaRG_FAS: Life Technologies and Expression Analysis (LTEA) Assay for Fas cell surface death receptor (FAS) using HepaRG (AID 2283447; active means hit-call score of the fitted dose curve at least 0.9, where 1 is the maximum; inactive means score below 0.9). The conditions noted are these: mRNA level, 48 h; actives raise or lower the signal. An outline of the steps:
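Differentiated human HepaRG cells, pre-cultured 48 h, were exposed in duplicate for 48 h to 8-point half-log concentrations (top 100 uM, 0.5% DMSO) in serum-free induction medium; FAS mRNA measured by qRT-PCR, normalized to ACTB/GAPDH/POLR2A, bidirectional fit versus DMSO.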

Read-out in experiment [5]: Cyclin D2 (CCND2), CCND2 (gene 894)
As to the kind of experiment: LTEA_HepaRG_CCND2: Life Technologies and Expression Analysis (LTEA) Assay for Cyclin D2 (CCND2) using HepaRG (AID 2283449; active means hit-call score of the fitted dose curve at least 0.9, where 1 is the maximum; inactive means score below 0.9;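 further: CCND2 transcript measured by TaqMan qRT-PCR and normalised to three housekeeping genes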). The following applies: mRNA level, 48 h; actives raise or lower the signal. A digest of the protocol:
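In this HepaRG study, an eight-point concentration series (max 100 uM, 0.5% DMSO) is applied for 48 h. CCND2 mRNA change is derived by qRT-PCR normalised to ACTB, GAPDH and POLR2A.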

Read-out in experiment [6]: Cyclin Dependent Kinase Inhibitor 1A (CDKN1A), CDKN1A (gene 1026)
The experiment in a line: LTEA_HepaRG_CDKN1A: Life Technologies and Expression Analysis (LTEA) Assay for Cyclin Dependent Kinase Inhibitor 1A (CDKN1A) using HepaRG (AID 2283450; active means hit-call score of the fitted dose curve at least 0.9, where 1 is the maximum; inactive means score below 0.9). The following applies: mRNA level, 48 h; actives raise or lower the signal. An outline of the steps:
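Cryopreserved HepaRG cells were plated and cultured 48 h, then switched to serum-free induction medium. Chemicals (eight half-log concentrations, top 100 uM, 0.5% DMSO) were applied for 48 h. Lysates underwent qRT-PCR for CDKN1A with housekeeping normalization.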

Experiment [7] addresses Retinoic acid receptor RXR-alpha (Homo sapiens) (UniProt P19793). As to the kind of experiment: OT_NURR1_NURR1RXRa_0480: Odyssey Thera (OT) 8-hour HEK293T Protein Complementation Assay for Nurr1/retinoid X receptor (RXR) (AID 2283385). An outline of the steps:
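Interaction of bait and prey reconstitutes a functional reporter, whose fluorescence was measured in HEK293T cells dosed with compound for 8 hours. Signal gain relative to DMSO defined the single endpoint.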

Experiment [8] in a line: CEETOX_H295R_11DCORT: CeeTox H295R High-throughput Steroidogenesis Assay for 11-Deoxycortisol (11DCORT) (AID 2283432; active means hit-call score of the fitted dose curve at least 0.9, where 1 is the maximum; inactive means score below 0.9;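 on AC50: human adrenal H295R cells prestimulated with 10 µM forskolin for 48 h; 11-deoxycortisol secreted into the medium measured by LC-MS/MS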). The following applies: actives raise or lower the signal. An outline of the steps: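 H295R cells prestimulated 48 h with 10 uM forskolin, then exposed 48 h to chemical in 0.1% DMSO. 11-Deoxycortisol in medium quantified by HPLC-MS/MS after MTBE extraction; bidirectional fit versus DMSO. MTT viability read in same wells.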

Experiment [9] in a line: CEETOX_H295R_OHPREG: CeeTox H295R High-throughput Steroidogenesis Assay for OH-Pregnenolone (OHPREG) (AID 2283434; active means hit-call score of the fitted dose curve at least 0.9, where 1 is the maximum; inactive means score below 0.9). The following applies: actives raise or lower the signal. A digest of the protocol: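 Readout: HPLC-MS/MS of 17alpha-hydroxypregnenolone in medium after 48 h chemical exposure of H295R cells pretreated with forskolin. Values fitted bidirectionally relative to DMSO; chemicals reducing viability to 20–70% were retested after 10-fold dilution.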

Experiment [10] in a line: CEETOX_H295R_OHPROG: CeeTox H295R High-throughput Steroidogenesis Assay for OH-Progesterone (OHPROG) (AID 2283435; active means hit-call score of the fitted dose curve at least 0.9, where 1 is the maximum; inactive means score below 0.9;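 on AC50: human adrenal H295R cells primed 48 h with 10 µM forskolin; 17alpha-hydroxyprogesterone secreted into medium measured by HPLC-MS/MS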). The conditions noted are these: actives raise or lower the signal. A digest of the protocol:
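Steps: seed H295R cells and adhere overnight; stimulate with 10 uM forskolin for 48 h; replace with chemical-containing medium (0.1% DMSO) for 48 h; extract medium with MTBE; quantify 17alpha-hydroxyprogesterone by reverse-phase C18 HPLC-MS/MS against a 7-point curve.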

The nature of experiment [11]: CEETOX_H295R_CORTIC: CeeTox H295R High-throughput Steroidogenesis Assay for Corticosterone (CORTIC) (AID 2283437; active means hit-call score of the fitted dose curve at least 0.9, where 1 is the maximum; inactive means score below 0.9;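 further: corticosterone secreted into medium quantified by mass spectrometry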). The following applies: actives raise or lower the signal. A digest of the protocol: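 Steps: seed H295R, adhere overnight; 10 uM forskolin 48 h; replace with chemical (0.1% DMSO) 48 h; extract medium with MTBE; quantify corticosterone by HPLC-MS/MS; score bidirectionally vs DMSO.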

Experiment [12] in a line: CEETOX_H295R_CORTISOL: CeeTox H295R High-throughput Steroidogenesis Assay for Cortisol (AID 2283438; active means hit-call score of the fitted dose curve at least 0.9, where 1 is the maximum; inactive means score below 0.9). The conditions noted are these: actives raise or lower the signal. An outline of the steps:
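Cortisol synthesis by H295R cells is measured 48 h after chemical dosing, following a 48 h stimulation with 10 uM forskolin. Hormone is extracted and quantified by HPLC-MS/MS, and activity is fitted bidirectionally against the DMSO control.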

The nature of experiment [13]: CEETOX_H295R_DOC: CeeTox H295R High-throughput Steroidogenesis Assay for DOC (AID 2283439; active means hit-call score of the fitted dose curve at least 0.9, where 1 is the maximum; inactive means score below 0.9). The conditions noted are these: actives raise or lower the signal. An outline of the steps:
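Steps: seed H295R, adhere overnight; 10 uM forskolin 48 h; replace with chemical medium (0.1% DMSO) 48 h; collect medium, MTBE extraction, HPLC-MS/MS for DOC. Viability then checked by MTT; cytotoxic chemicals diluted until viability ≥70%.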

A short description of experiment [14]: CEETOX_H295R_ESTRADIOL: CeeTox H295R High-throughput Steroidogenesis Assay for Estradiol (AID 2283440; active means hit-call score of the fitted dose curve at least 0.9, where 1 is the maximum; inactive means score below 0.9;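 further: estradiol secreted into medium quantified by LC-MS/MS after dansyl derivatisation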). The following applies: actives raise or lower the signal. A digest of the protocol:
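Following OECD 456 with minor changes, H295R cells received 10 uM forskolin for 48 h and then test chemical for 48 h. Hormone output was read by HPLC-MS/MS, with cytotoxic concentrations diluted until MTT viability reached ≥70%.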

A short description of experiment [15]: CEETOX_H295R_ESTRONE: CeeTox H295R High-throughput Steroidogenesis Assay for Estrone (AID 2283441; active means hit-call score of the fitted dose curve at least 0.9, where 1 is the maximum; inactive means score below 0.9). The following applies: actives raise or lower the signal. A digest of the protocol: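 Estrone secreted into medium quantified by LC-MS/MS after dansyl chloride derivatization, following 48 h chemical exposure (0.1% DMSO final) of forskolin-prestimulated (10 uM, 48 h) H295R cells; gain or loss fitted against DMSO; MTT viability in same wells.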

Experiment [16] is described as follows: CEETOX_H295R_PROG: CeeTox H295R High-throughput Steroidogenesis Assay for Progesterone (PROG) (AID 2283442; active means hit-call score of the fitted dose curve at least 0.9, where 1 is the maximum; inactive means score below 0.9;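 on AC50: human H295R adrenal cells primed with 10 µM forskolin before dosing; progesterone secreted into medium by H295R cells measured by HPLC-MS/MS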). The conditions noted are these: actives raise or lower the signal. A digest of the protocol:
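Adrenal H295R line, forskolin-stimulated (10 uM, 48 h) before dosing. 48 h exposure, 0.1% DMSO vehicle. Secreted progesterone by reverse-phase HPLC with ESI+ MS/MS quantification; DMSO-normalised bidirectional curve fit.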

Read-out in experiment [17]: Fatty acid synthase (Homo sapiens) (UniProt P49327)
As to the kind of experiment: LTEA_HepaRG_FASN: Life Technologies and Expression Analysis (LTEA) Assay for Fatty Acid Synthase (FASN) using HepaRG (AID 2283448; active means hit-call score of the fitted dose curve at least 0.9, where 1 is the maximum; inactive means score below 0.9). The following applies: mRNA level, 48 h; actives raise or lower the signal. An outline of the steps:
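Cells were plated, cultured 48 h, switched to serum-free induction medium, then dosed in duplicate (max 100 uM, half-log dilutions, 0.5% DMSO) for 48 h. RNA was then isolated and FASN quantified by qRT-PCR.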

Experiment [18] in a line: CEETOX_H295R_ANDR: CeeTox H295R High-throughput Steroidogenesis Assay for Androstenedione (ANDR) (AID 2283436; active means hit-call score of the fitted dose curve at least 0.9, where 1 is the maximum; inactive means score below 0.9;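 further: human H295R adrenal cells exposed for 48 h with androstenedione measured in medium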). The conditions noted are these: actives raise or lower the signal. An outline of the steps:
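Steroidogenesis in H295R adrenal cells after 48 h dosing; androstenedione quantified by LC-MS/MS, with DMSO as negative control and baseline for bidirectional curve fitting.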

Experiment [19] deals with Bile acid receptor (Homo sapiens) (UniProt Q96RI1). The experiment in a line: OT_FXR_FXRSRC1_1440: Odyssey Thera (OT) 24-hour HEK293T Protein-Complementation Assay for Farnesoid X receptor/SRC-1 Co-activator (AID 2283384). An outline of the steps: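 Measures ligand-driven FXR–SRC-1 co-activator recruitment in HEK293T via fragment complementation, fluorescence intensity at 24 h. DMSO served as negative control and baseline for gain-of-signal fitting.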

For experiment [20] the target is unchanged. The experiment in a line: OT_FXR_FXRSRC1_0480: Odyssey Thera (OT) 8-hour HEK293T Protein-Complementation Assay for Farnesoid X receptor/SRC-1 Co-activator (AID 2283383). A digest of the protocol:
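PCA, HEK293T, 8 h compound exposure; FXR–SRC-1 binding reconstitutes split reporter; fluorescence intensity; positive-direction fit vs DMSO.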

Records with an inconclusive call do not appear. Active and inactive are the calls of the source. How the source made its calls, unless noted: active means hit-call score of the fitted dose curve at least 0.9, where 1 is the maximum; inconclusive means response in the unintended direction; inactive means score below 0.9.

Peroxisome proliferator-activated receptor gamma (Homo sapiens), sequence (P37231 whole entry, looked up, the tested form may be a part): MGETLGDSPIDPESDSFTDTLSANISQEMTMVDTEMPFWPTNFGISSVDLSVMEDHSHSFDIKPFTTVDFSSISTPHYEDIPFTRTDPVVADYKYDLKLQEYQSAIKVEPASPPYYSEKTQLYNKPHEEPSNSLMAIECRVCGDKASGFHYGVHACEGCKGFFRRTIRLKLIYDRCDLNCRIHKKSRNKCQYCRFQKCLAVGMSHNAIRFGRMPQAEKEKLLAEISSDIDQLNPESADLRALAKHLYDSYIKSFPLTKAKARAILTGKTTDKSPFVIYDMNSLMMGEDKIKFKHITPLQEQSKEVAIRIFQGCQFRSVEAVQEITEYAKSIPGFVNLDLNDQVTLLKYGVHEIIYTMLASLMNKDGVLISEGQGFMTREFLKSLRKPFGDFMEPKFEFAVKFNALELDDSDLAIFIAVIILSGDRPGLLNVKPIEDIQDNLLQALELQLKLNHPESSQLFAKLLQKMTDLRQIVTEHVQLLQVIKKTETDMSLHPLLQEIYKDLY
Retinoic acid receptor RXR-alpha (Homo sapiens), sequence (P19793 whole entry, looked up, the tested form may be a part): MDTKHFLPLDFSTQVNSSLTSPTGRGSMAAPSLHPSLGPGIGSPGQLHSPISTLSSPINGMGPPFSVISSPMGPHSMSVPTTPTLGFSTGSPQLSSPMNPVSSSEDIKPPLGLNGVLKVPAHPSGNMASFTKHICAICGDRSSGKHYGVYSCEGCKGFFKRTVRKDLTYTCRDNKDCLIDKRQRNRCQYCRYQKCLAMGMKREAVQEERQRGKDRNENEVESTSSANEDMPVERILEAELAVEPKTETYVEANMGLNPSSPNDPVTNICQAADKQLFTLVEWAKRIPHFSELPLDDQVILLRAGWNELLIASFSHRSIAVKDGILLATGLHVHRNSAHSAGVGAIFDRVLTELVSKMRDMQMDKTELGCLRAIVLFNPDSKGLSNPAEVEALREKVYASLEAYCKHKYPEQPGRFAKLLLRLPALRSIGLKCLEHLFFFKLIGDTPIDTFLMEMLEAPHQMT
Bile acid receptor (Homo sapiens), sequence (Q96RI1 whole entry, looked up, the tested form may be a part): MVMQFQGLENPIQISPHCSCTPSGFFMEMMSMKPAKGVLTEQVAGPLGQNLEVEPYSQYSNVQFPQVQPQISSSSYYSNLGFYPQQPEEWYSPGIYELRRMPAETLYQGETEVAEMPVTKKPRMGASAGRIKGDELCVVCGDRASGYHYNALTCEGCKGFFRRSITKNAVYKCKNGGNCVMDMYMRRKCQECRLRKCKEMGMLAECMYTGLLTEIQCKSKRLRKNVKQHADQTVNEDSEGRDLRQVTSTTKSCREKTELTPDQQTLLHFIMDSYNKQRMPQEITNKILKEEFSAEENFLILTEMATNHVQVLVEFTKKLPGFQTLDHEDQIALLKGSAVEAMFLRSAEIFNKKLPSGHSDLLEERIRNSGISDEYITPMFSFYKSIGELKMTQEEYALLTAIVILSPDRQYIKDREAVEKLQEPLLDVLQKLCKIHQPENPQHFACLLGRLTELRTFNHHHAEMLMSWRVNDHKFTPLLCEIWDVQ
Fatty acid synthase (Homo sapiens), sequence (P49327 whole entry, looked up): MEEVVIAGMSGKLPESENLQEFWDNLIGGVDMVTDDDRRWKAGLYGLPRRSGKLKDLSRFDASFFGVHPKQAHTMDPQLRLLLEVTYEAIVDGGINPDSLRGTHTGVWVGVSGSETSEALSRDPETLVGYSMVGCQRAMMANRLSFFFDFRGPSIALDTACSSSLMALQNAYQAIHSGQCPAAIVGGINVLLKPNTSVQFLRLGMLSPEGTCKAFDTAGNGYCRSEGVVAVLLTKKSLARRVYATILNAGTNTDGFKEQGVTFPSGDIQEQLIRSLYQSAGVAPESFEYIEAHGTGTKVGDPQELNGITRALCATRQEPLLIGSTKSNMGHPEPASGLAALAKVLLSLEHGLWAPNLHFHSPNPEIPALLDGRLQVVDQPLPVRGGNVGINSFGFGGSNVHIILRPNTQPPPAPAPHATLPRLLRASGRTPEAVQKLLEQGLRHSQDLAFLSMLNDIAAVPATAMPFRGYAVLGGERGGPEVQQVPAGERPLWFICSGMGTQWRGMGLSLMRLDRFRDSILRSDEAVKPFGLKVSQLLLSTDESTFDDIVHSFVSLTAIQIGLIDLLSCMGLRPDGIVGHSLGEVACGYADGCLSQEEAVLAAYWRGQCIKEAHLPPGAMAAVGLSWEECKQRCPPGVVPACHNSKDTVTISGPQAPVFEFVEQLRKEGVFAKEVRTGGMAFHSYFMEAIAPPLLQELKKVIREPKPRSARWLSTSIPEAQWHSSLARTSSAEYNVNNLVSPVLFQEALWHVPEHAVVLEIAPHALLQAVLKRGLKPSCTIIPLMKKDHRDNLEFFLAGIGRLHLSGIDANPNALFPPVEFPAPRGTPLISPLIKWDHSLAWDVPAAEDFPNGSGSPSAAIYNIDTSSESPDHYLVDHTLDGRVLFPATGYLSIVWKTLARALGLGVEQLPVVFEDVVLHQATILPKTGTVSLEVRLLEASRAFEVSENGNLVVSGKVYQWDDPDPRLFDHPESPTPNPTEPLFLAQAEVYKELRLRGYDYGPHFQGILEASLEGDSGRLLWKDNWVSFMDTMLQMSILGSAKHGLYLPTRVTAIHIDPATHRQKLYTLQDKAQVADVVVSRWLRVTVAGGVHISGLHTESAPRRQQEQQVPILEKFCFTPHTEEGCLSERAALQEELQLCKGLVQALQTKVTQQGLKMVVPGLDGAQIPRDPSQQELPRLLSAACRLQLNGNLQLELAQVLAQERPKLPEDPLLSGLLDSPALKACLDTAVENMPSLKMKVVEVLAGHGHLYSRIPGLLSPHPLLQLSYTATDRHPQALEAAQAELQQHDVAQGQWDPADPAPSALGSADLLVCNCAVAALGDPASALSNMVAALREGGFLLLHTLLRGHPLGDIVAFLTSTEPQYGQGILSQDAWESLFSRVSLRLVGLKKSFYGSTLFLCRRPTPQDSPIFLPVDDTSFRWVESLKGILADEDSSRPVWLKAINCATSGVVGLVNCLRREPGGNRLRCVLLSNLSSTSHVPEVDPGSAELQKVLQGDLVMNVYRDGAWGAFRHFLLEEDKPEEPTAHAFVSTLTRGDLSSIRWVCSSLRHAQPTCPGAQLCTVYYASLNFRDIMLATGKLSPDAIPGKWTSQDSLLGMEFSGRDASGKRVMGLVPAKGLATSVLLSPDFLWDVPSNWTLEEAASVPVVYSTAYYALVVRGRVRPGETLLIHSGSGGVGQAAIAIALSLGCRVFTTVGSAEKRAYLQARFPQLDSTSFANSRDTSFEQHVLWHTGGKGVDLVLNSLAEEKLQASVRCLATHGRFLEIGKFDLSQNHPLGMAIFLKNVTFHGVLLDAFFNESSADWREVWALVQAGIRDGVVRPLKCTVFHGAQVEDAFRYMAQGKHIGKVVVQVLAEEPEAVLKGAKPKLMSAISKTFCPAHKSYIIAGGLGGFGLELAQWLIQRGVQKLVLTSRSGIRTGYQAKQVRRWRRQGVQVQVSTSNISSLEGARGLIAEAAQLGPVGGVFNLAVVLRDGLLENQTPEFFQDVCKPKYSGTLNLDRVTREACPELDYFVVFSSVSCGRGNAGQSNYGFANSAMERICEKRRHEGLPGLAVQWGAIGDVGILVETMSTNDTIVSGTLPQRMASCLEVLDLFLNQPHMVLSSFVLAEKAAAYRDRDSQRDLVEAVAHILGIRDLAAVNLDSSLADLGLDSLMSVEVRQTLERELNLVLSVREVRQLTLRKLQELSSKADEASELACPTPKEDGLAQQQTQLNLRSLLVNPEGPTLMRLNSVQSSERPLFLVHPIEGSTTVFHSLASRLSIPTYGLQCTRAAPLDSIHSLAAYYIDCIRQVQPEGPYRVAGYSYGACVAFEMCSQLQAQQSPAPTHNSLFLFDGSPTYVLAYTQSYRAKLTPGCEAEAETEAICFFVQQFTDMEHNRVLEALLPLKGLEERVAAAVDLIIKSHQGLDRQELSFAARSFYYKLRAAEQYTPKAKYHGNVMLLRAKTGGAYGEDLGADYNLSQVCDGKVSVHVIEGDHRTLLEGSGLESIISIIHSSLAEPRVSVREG

Take `COCC(C)O` (configuration not stated): the result in experiment [1], in experiment [2], in experiment [3], in experiment [4], in experiment [5] and in experiment [6] was inactive.
As for `C[C@@H]1C[C@H]2[C@@H]3CCC4=CC(=O)C=C[C@]4(C)[C@@]3(F)[C@@H](O)C[C@]2(C)[C@@]1(O)C(=O)COP(=O)(O)O`, the molecule was classed as inactive in [7], in experiment [1], in [2], in experiment [3], in [8] and in experiment [9]. In addition, the result in experiment [10], in experiment [11], in experiment [12], in experiment [13], in [14] and in experiment [15] was inactive. The call in experiment [16], in experiment [4], in experiment [5] and in experiment [6] was inactive.
In the case of `CC1=C(/C=C/C(C)=C/C=C/C(C)=C/C(=O)O)C(C)(C)CCC1`, the result in experiment [2], in [3], in experiment [8], in [10], in [12] and in experiment [4] was inactive. In addition, the molecule was classed as inactive in [5] and in [6]. The AC50 was 7.19 µM (active) in experiment [13] and 8.11 µM (active) in experiment [16].
For the molecule `C#C[C@]1(O)CC[C@H]2[C@@H]3CCC4=CC(=O)CC[C@@H]4[C@H]3CC[C@@]21C`, the outcome in [7], in experiment [1], in experiment [2], in experiment [3], in experiment [11] and in [4] was inactive. The molecule was called inactive in experiment [5] and in [6]. In addition, the AC50 in experiment [17] was 50 µM (active).
As to `O=C(O)c1ccccc1C(c1ccc(O)cc1)c1ccc(O)cc1`, the molecule was classed as inactive in [7], in [1], in [2], in experiment [3], in experiment [9] and in experiment [18]. Also, the outcome in experiment [11], in experiment [12], in experiment [14], in experiment [15], in experiment [4] and in experiment [6] was inactive. Also, the AC50 was 25 µM (active) in experiment [8], 7.38 µM (active) in experiment [10], 6.89 µM (active) in experiment [13] and 10.2 µM (active) in experiment [16].
With `CCCCC(CC)COC(=O)CCCCC(=O)OCc1ccccc1` (configuration not stated), the outcome in experiment [19], in experiment [7], in experiment [1], in [2], in experiment [3] and in experiment [4] was inactive. Besides, the result in [5] and in experiment [6] was inactive.
On to `COC(=O)CCCCC(=O)OC`, for which the call in experiment [19], in experiment [7], in experiment [1], in experiment [2], in experiment [3] and in experiment [8] was inactive. Also, the call in experiment [9], in experiment [10], in [11], in experiment [12], in [13] and in experiment [16] was inactive. The molecule was classed as inactive in experiment [4] and in [6].
As to `c1ccc2c(c1)Cc1ccccc1-2`, the outcome in [20], in experiment [7], in experiment [1], in experiment [2], in experiment [3] and in experiment [4] was inactive. In addition, the outcome in [5] and in [6] was inactive.

These data come from PubChem BioAssay (EPA / NIEHS).
